Assay outcomes from PubChem BioAssay.
Shiga toxin inh: blocks Shiga toxin action in Vero cells; Vero cells, Shiga toxin protein synthesis inhibition reporter; inhibition, % at 38.7 µM; hit rate 9.2% among 290,000; in the data active = inhibition mostly above about 28%, no sharp cut-off; inactive = mostly below about 43%; note: 0% is about no effect
LmPK inhibitor: LmPK (Leishmania mexicana) enzyme inhibition; purified LmPK, Kinase-Glo ATP luminescence, 1 h; Potency, µM (titrated, usually from 57.5 µM), for the others: top-dose activity change, negative = inhibition, usual class: inhibitors; hit rate 0.37% among 290,000; Q27686; AID 1721; note: potency is the fitted concentration of half-maximal effect; % is set by controls: 0 for no effect and ±100 for the full control effect
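Purified LmPK (0.1 nM) converted ADP (0.1 mM) to ATP with PEP (0.5 mM) in imidazole buffer pH 7.2 with KCl and MgCl2, 1 h at room temperature. ATP was read by Kinase-Glo luminescence; data normalized to uninhibited and no-enzyme controls.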
Sm TGR block: inhibitors of Schistosoma mansoni thioredoxin glutathione reductase; Q962Y6; purified TGR, DTNB reduction, TNB absorbance 405 nm; Potency, µM (doses to about 114 µM), inactives show top-dose activity change, negative = inhibition, hits mostly inhibitors; hit rate 3% among 360,000; note: potency is the fitted concentration of half-maximal effect; % is set by controls: 0 for no effect and ±100 for the full control effect; nearly all actives have a fitted effect of over 60% in size
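First, TGR (20 nM dispensed) and NADPH were mixed with compound. Second, a 15 min room-temperature incubation followed. Third, further NADPH and then DTNB were added to start the reaction. Finally, TNB absorbance was monitored kinetically.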
Cycloheximide cs: counter-screen hit for Shiga toxin inhibitors, cycloheximide | cell reporter, cycloheximide protein synthesis inhibition counterscreen | AID 2314 | hit rate 12% among 300,000 | max response, %; in the data active = max response mostly above about 13%, no sharp cut-off; inactive = mostly below about 14%; note: read at 38.3 µM for the half of the compounds with a filed dose; 0% is about no effect
Tb PYK inh: blocks Trypanosoma brucei pyruvate kinase | hit rate 0.12% among 410,000 | TbPYK enzyme, Kinase-Glo Plus ATP luminescence, 45 min | Potency, µM (series often up to 76.8 µM), inactives show at the top dose activity, negative = inhibition, usual class: inhibitors | AID 624173; note: potency is the fitted concentration of half-maximal effect; % is set by controls: 0 for no effect and ±100 for the full control effect; nearly all actives have a fitted effect of over 50% in size
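T. brucei PYK with substrate was exposed to pin-transferred compounds across a concentration series, then started with 130 uM ADP (final). After 45 min at room temperature, Kinase-Glo Plus luminescence was read, normalized and curve-fitted.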
Giardia FBPA inh-1: Giardia lamblia aldolase inhibition; Potency, µM (top dose mostly 59.6 µM), inactives show top-dose activity, negative = inhibition, most hits filed as inhibitors; hit rate 0.71% among 290,000; A8B2U2; purified Giardia FBPA; note: potency is the fitted concentration of half-maximal effect; % is set by controls: 0 for no effect and ±100 for the full control effect; nearly all actives have a fitted effect of over 55% in size
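40 nM FBPA preincubated 10 min at RT with compound (up to 57.5 uM final), then substrate plus GAPDH/TPI/NAD/arsenate coupling and diaphorase/resazurin added. Fluorescence read after 20 min at RT, 525/598 nm.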
Giardia growth: inhibitors of Giardia lamblia growth. shares compounds with Giardia FBPA inh-1. Giardia lamblia trophozoite growth inhibition. Potency, µM (titrated, usually from 57.5 µM), for inactives: at the highest dose activity change, negative = inhibition, usual class: inhibitors. hit rate 5% among 1,500. AID 2785;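 note: potency is the fitted concentration of half-maximal effect; trophozoites exposed to compound for 48 h at 37 °C; % is set by controls: 0 for no effect and ±100 for the full control effect; nearly all actives have a fitted effect of over 70% in size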
Mammalian tox: mammalian cytotoxicity of Giardia aldolase inhibitor hits; mammalian cell viability counter-screen, qHTS; Potency, µM (doses to about 57.5 µM), for the others: top-dose viability change, negative = toxicity, actives largely listed as inhibitors; shares compounds with Giardia FBPA inh-1; hit rate 4% among 1,500;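 note: Chinese hamster ovary cells used as mammalian cytotoxicity surrogate; viability measured as cellular ATP by luminescence; potency is the fitted concentration of half-maximal effect; compound exposure lasted 48 h before reading; % is set by controls: 0 for no effect and ±100 for the full control effect; nearly all actives have a fitted effect of over 60% in size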
Giardia FBPA inh-2: confirmation of Giardia fructose-bisphosphate aldolase inhibitors. Potency, µM (titrated, usually from 57.5 µM), without a hit: top-dose activity change, negative = inhibition, most hits filed as inhibitors. purified Giardia aldolase enzyme activity, qHTS. hit rate 5% among 1,500. shares compounds with Giardia FBPA inh-1; note: potency is the fitted concentration of half-maximal effect; % is set by controls: 0 for no effect and ±100 for the full control effect; nearly all actives have a fitted effect of over 45% in size
Rabbit FBPA inh: rabbit FBP aldolase inhibition by Giardia aldolase hits. Potency, µM (doses to about 57.5 µM), for inactives: top-dose activity, negative = inhibition, hits mostly inhibitors. Rabbit muscle FBPA enzyme inhibition, selectivity counter-screen. hit rate 4% among 1,500. shares compounds with Giardia FBPA inh-1; note: potency is the fitted concentration of half-maximal effect; % is set by controls: 0 for no effect and ±100 for the full control effect; nearly all actives have a fitted effect of over 60% in size
Target sequence (P00883 whole entry, looked up): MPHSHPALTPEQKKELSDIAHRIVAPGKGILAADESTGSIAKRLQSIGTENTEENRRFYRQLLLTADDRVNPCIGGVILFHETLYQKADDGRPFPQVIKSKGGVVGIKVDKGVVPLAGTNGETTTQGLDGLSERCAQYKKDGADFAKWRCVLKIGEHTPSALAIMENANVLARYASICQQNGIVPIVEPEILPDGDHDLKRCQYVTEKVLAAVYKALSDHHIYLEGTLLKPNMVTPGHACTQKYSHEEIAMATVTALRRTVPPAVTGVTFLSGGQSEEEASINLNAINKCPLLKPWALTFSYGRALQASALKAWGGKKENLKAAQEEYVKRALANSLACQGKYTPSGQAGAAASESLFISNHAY
GAPDH counter: GAPDH inhibition flagged for Giardia aldolase hits; shares compounds with Giardia FBPA inh-1; GAPDH coupling enzyme counterscreen, biochemical, qHTS; hit rate 6% among 1,500; AID 2795; Potency, µM (doses to about 57.5 µM), for the others: at the highest dose activity change, negative = inhibition, usual class: inhibitors; note: potency is the fitted concentration of half-maximal effect; % is set by controls: 0 for no effect and ±100 for the full control effect; nearly all actives have a fitted effect of over 55% in size
The depositor's hits bear a star; ? = inconclusive; . = no result given; ! = not active in a repeat; [ ] = another dose, or the depositor's remark. Many of the other results were omitted from the sample, so hits are more common in it than they were. Unless noted, calls come from the whole dose curve; as a rule, active = well fitted curve in the direction sought with a large enough effect; inconclusive = small, poorly fitted or top-dose-only effect, or another doubt; inactive = no such curve, though single readings can be large; an effect the other way counts as inactive or inconclusive.

SMILES	Shiga toxin inh	LmPK inhibitor	Sm TGR block	Cycloheximide cs	Tb PYK inh	Giardia FBPA inh-1	Giardia growth	Mammalian tox	Giardia FBPA inh-2	Rabbit FBPA inh	GAPDH counter
C[n+]1cccc2c(Br)ccc([O-])c21	-8	-6%	45µM*	-1	-10%	0.18µM*	20µM*	-16%	4µM*	13µM*	4.5µM*
O=C(Nc1c(C(=O)Nc2ccccc2F)oc2ccccc12)c1cc2ccccc2o1	.	.	2%	.	4%	.	.	.	.	.	.
CC1=C(C#N)C(=O)NC1(C)O (stereo not drawn)	.	.	.	.	4%	.	.	.	.	.	.
Cc1cc(C)nc(N2N=C(C(F)(F)F)CC2=O)n1	-1	2%	3%	-3	7%	11µM*	14%	14%	6%	-5%	9%
Cn1cnc(S(=O)(=O)N2CCC(C(=O)Nc3ccc(OC(F)(F)F)cc3)CC2)c1	.	.	5%	.	-1%	.	.	.	.	.	.
CCSc1ccc([C@@H]2[C@@H]3C(=O)N(CC)C(=O)[C@@H]3[C@]3(C(=O)OC)CCCCN23)cc1	.	.	-22%	.	-3%	.	.	.	.	.	.
Cc1no[n+]([O-])c1COc1cccc(/C=N/Nc2nncn2N)c1	22	0%	-24%	10	-5%	14µM*	39%	8%	18µM*	?	20µM*
S=C(Nc1ccccc1)Nc1nccs1	99*	-4%	11µM*	29*	-2%	0.63µM*!	-27%[38.3 µM]	20µM*	-4%	-8%	-6%
Cc1ccc(NC(=S)c2ccncc2)c(C)c1	-3	7%	-16%	10	-2%	16µM*	-11%	11%	4%	8%	12%
O=C(Nc1nnc(-c2cccs2)o1)c1ccc(S(=O)(=O)N2CCOCC2)cc1	-2	8%	8%	11	-3%	14µM*	-3%[10.4 µM]	-10%	-6%	-1%	-9%
CN1CCCN(C(=O)CNC(=O)c2ccc(Cl)cc2Cl)CC1	.	.	.	.	2%	.	.	.	.	.	.
CCN(CC)c1ccc(N=C2C(=O)Nc3ccccc32)cc1	25	?	?	12	?	-16%	-2%[38.3 µM]	-21%	0.26µM*	?	0.73µM*
O=C(NC(=S)Nc1ncc(Br)cc1Br)c1ccccc1	94*	2%	-10%	35*	0%	6.3µM*	9%[38.3 µM]	-24%	0%	23%	-3%
O=[N+]([O-])c1ccc(O)c(/C=N/NC2=NS(=O)(=O)c3ccccc32)c1	1	-6%	0%	10	-24%	8.9µM*	-6%[38.3 µM]	-14%	?	1%	-16%
COc1cc2c(cc1NC(=O)CCC(=O)O)oc1ccccc12	1	0%	12%	4	-3%	-1%	.	.	.	.	.
CC(=O)N1CCN(C(=O)CSc2nc3c(cnn3-c3ccccc3)c(=O)[nH]2)CC1	78*	2%	20%	38*	-8%	40µM*	?	-6%	1%	9%	6%
O=C(CCN1CCCCC1)Nn1c(=S)[nH]c2ccccc2c1=O	-5	-1%	0%	-1	8%	22µM*	?	11%	1%	12%	5%
